Our source for the outcome and AC50 values is PubChem BioAssay (EPA / NIEHS).

Activity calls are given as the source filed them. How the source made its calls: active means hit-call score of the fitted dose curve at least 0.9, where 1 is the maximum; inactive means score below 0.9.

What all share (conditions): mRNA level, 48 h; actives raise or lower the signal
Read-out in test [1]: Bcl-2 (BAX) gene, BAX (gene 581)
The test can be described thus: LTEA_HepaRG_BAX: Life Technologies and Expression Analysis (LTEA) Assay for Bcl-2 (BAX) gene using HepaRG (AID 2283470). The procedure, abridged:
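Differentiated HepaRG cells exposed 48 h in serum-free induction medium, eight half-log concentrations from 100 uM, in duplicate, 0.5% DMSO vehicle. BAX mRNA by TaqMan qRT-PCR, normalised to ACTB, GAPDH and POLR2A.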

Read-out in test [2]: adenosine kinase (ADK) gene, ADK (gene 132)
Description: LTEA_HepaRG_ADK: Life Technologies and Expression Analysis (LTEA) Assay for adenosine kinase (ADK) gene using HepaRG (AID 2283471). The procedure, abridged:
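ADK expression quantified by qRT-PCR, normalised to three housekeeping genes, after 48 h exposure of HepaRG cells to eight concentrations (top 100 uM, half-log steps, duplicate, 0.5% DMSO). Up- or down-regulation fitted relative to vehicle.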

Read-out in test [3]: Alpha-fetoprotein (AFP) gene, AFP (gene 174)
Description: LTEA_HepaRG_AFP: Life Technologies and Expression Analysis (LTEA) Assay for Alpha-fetoprotein (AFP) gene using HepaRG (AID 2283472). The procedure, abridged:
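Differentiated human HepaRG cells exposed 48 h in serum-free induction medium, 8-point half-log series from 100 uM in 0.5% DMSO, duplicate. AFP mRNA by qRT-PCR, normalized to ACTB, GAPDH, POLR2A; bidirectional fit vs DMSO.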

Read-out in another test: BCL2L11 (gene 10018)
Description: LTEA_HepaRG_BCL2L11: Life Technologies and Expression Analysis (LTEA) Assay for Bcl-2 (BCL2L11) gene using HepaRG (AID 2283473). The method in brief: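 Differentiated human HepaRG cells were exposed 48 h in serum-free induction medium to eight half-log concentrations up to 100 uM in 0.5% DMSO, in duplicate. BCL2L11 mRNA was quantified by TaqMan qRT-PCR, normalized to ACTB, GAPDH and POLR2A; induction or repression fitted versus DMSO.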

Read-out in test [4]: Apolipoprotein A-V (APOA5) gene, APOA5 (gene 116519)
Description: LTEA_HepaRG_APOA5: Life Technologies and Expression Analysis (LTEA) Assay for Apolipoprotein A-V (APOA5) gene using HepaRG (AID 2283474). The method in brief:
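Differentiated HepaRG cells in serum-free induction medium, exposed 48 h in duplicate to eight half-log concentrations topping at 100 uM (0.5% DMSO). APOA5 mRNA by Fluidigm TaqMan qRT-PCR, normalized to ACTB, GAPDH and POLR2A; bidirectional fit versus DMSO.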

Read-out in test [5]: Apoptosis regulator Bcl-2 (Homo sapiens) (UniProt P10415)
The test can be described thus: LTEA_HepaRG_BCL2: Life Technologies and Expression Analysis (LTEA) Assay for Bcl-2 gene using HepaRG (AID 2283475). The method in brief:
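Differentiated human HepaRG cells in serum-free induction medium exposed 48 h, in duplicate, to 8-point half-log series from 100 uM in 0.5% DMSO. BCL2 mRNA by qRT-PCR (TaqMan/Fluidigm), normalized to ACTB, GAPDH, POLR2A; bidirectional fit against DMSO.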

Read-out in test [6]: Bcl-2 (BID) gene, BID (gene 637)
Description: LTEA_HepaRG_BID: Life Technologies and Expression Analysis (LTEA) Assay for Bcl-2 (BID) gene using HepaRG (AID 2283476). The procedure, abridged: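 Gene expression by qRT-PCR in HepaRG cells after 48 h exposure, duplicate wells, eight half-log concentrations topping at 100 uM in 0.5% DMSO. Normalized to ACTB, GAPDH, POLR2A; bidirectional fitting relative to DMSO.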

Read-out in the next test: Caspase-3 (Homo sapiens) (UniProt P42574)
Description: LTEA_HepaRG_CASP3: Life Technologies and Expression Analysis (LTEA) Assay for cysteine-aspartic acid protease (CASP3) using HepaRG (AID 2283477). The procedure, abridged: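 Differentiated HepaRG cells, plated 48 h, were treated in duplicate in serum-free induction medium for 48 h with eight half-log concentrations up to 100 uM in 0.5% DMSO. CASP3 mRNA measured by qRT-PCR, normalized to ACTB, GAPDH, POLR2A.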

Read-out in test [7]: Cytochrome P450 (CYP24A1), CYP24A1 (gene 1591)
Description: LTEA_HepaRG_CYP24A1: Life Technologies and Expression Analysis (LTEA) Assay for Cytochrome P450 (CYP24A1) using HepaRG (AID 2283478). The procedure, abridged:
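HepaRG cells plated 48 h, then exposed in duplicate in serum-free induction medium for 48 h to 8-point half-log series from 100 uM in 0.5% DMSO. CYP24A1 mRNA by Fluidigm qRT-PCR, normalized to ACTB, GAPDH, POLR2A; bidirectional fit versus DMSO.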

Read-out in test [8]: cysteine-aspartic acid protease (CASP8), CASP8 (gene 841)
Description: LTEA_HepaRG_CASP8: Life Technologies and Expression Analysis (LTEA) Assay for cysteine-aspartic acid protease (CASP8) using HepaRG (AID 2283480). The procedure, abridged: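 Differentiated HepaRG cells in serum-free induction medium, 48 h exposure, eight-point half-log series from 100 uM in 0.5% DMSO, duplicates. CASP8 mRNA by qRT-PCR, normalized to ACTB, GAPDH, POLR2A; bidirectional fit versus DMSO.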

Read-out in test [9]: Cytochrome P450 (CYP2B6), CYP2B6 (gene 1555)
Description: LTEA_HepaRG_CYP2B6: Life Technologies and Expression Analysis (LTEA) Assay for Cytochrome P450 (CYP2B6) using HepaRG (AID 2283481). The procedure, abridged: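 Differentiated human HepaRG cells in serum-free induction medium, dosed in duplicate for 48 h over 8 half-log concentrations topping at 100 uM (0.5% DMSO). CYP2B6 mRNA measured by TaqMan qRT-PCR, normalized to ACTB, GAPDH, POLR2A; bidirectional fit versus DMSO.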

Read-out in test [10]: Cytochrome P450 2C19 (Homo sapiens) (UniProt P33261)
The test can be described thus: LTEA_HepaRG_CYP2C19: Life Technologies and Expression Analysis (LTEA) Assay for CYP2C19 using HepaRG (AID 2283482). The method in brief:
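Differentiated HepaRG cells in serum-free induction medium exposed 48 h in duplicate, 8 concentrations from 100 uM by half-log steps in 0.5% DMSO. CYP2C19 mRNA measured by TaqMan qRT-PCR, normalized to ACTB, GAPDH, POLR2A. Bidirectional fit versus DMSO.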

Read-out in the next test: CYP2C9 (gene 1559)
The test can be described thus: LTEA_HepaRG_CYP2C9: Life Technologies and Expression Analysis (LTEA) Assay for CYP2C9 using HepaRG (AID 2283484). The method in brief:
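Differentiated human HepaRG cells in serum-free induction medium were exposed 48 h to chemicals in 8-point half-log series from 100 uM (0.5% DMSO), in duplicate. CYP2C9 mRNA was measured by qRT-PCR, normalized to ACTB/GAPDH/POLR2A, with bidirectional fitting versus DMSO.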

Read-out in the next test: CYP2E1 (gene 1571)
Description: LTEA_HepaRG_CYP2E1: Life Technologies and Expression Analysis (LTEA) Assay for CYP2E1 using HepaRG (AID 2283485). The method in brief: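 HepaRG cells, plated 48 h, then exposed 48 h in serum-free induction medium to eight half-log concentrations from 100 uM in 0.5% DMSO, duplicate. CYP2E1 mRNA by qRT-PCR, normalized to ACTB/GAPDH/POLR2A; bidirectional fit versus DMSO.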

Read-out in test [11]: Cytochrome P450 3A4 (Homo sapiens) (UniProt P08684)
The test can be described thus: LTEA_HepaRG_CYP3A4: Life Technologies and Expression Analysis (LTEA) Assay for CYP3A4 using HepaRG (AID 2283487). The procedure, abridged: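 Differentiated HepaRG cells, plated 48 h, then dosed 48 h in serum-free induction medium with 0.5% DMSO, 8 half-log concentrations up to 100 uM, duplicate. CYP3A4 mRNA by qRT-PCR, normalized to ACTB/GAPDH/POLR2A; bidirectional fit versus DMSO.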

Read-out in test [12]: DNA damage-inducible transcript 3 (DDIT3), DDIT3 (gene 1649)
Description: LTEA_HepaRG_DDIT3: Life Technologies and Expression Analysis (LTEA) Assay for DNA damage-inducible transcript 3 (DDIT3) using HepaRG (AID 2283488). The procedure, abridged: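 HepaRG cells, 48 h after plating, exposed 48 h in serum-free induction medium to 8 half-log concentrations up to 100 uM in 0.5% DMSO, in duplicate. DDIT3 mRNA measured by TaqMan qRT-PCR, normalized to ACTB, GAPDH and POLR2A. Fitted bidirectionally against DMSO.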

Read-out in test [13]: Pro-epidermal growth factor (Homo sapiens) (UniProt P01133)
Description: LTEA_HepaRG_EGF: Life Technologies and Expression Analysis (LTEA) Assay for Epidermal growth factor (EGF) using HepaRG (AID 2283489). The method in brief: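 HepaRG cells (~100,000/well, 48 h pre-culture) exposed in duplicate for 48 h in serum-free induction medium to 8 half-log concentrations up to 100 uM in 0.5% DMSO. EGF mRNA by qRT-PCR, normalized to ACTB/GAPDH/POLR2A; bidirectional fit versus DMSO.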

Read-out in a further test: CYP2C8 (gene 1558)
Description: LTEA_HepaRG_CYP2C8: Life Technologies and Expression Analysis (LTEA) Assay for CYP2C8 using HepaRG (AID 2283483). The procedure, abridged: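 Differentiated HepaRG cells in serum-free induction medium exposed 48 h in duplicate to 8 half-log concentrations from 100 uM in 0.5% DMSO. CYP2C8 mRNA by qRT-PCR normalized to ACTB, GAPDH, POLR2A; bidirectional fit versus DMSO.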

Read-out in a further test: CYP4A11 (gene 1579)
Description: LTEA_HepaRG_CYP4A11: Life Technologies and Expression Analysis (LTEA) Assay for CYP4A11 using HepaRG (AID 2283486). The method in brief:
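Differentiated HepaRG cells, 48 h after plating, exposed in duplicate for 48 h to 8 half-log concentrations up to 100 uM in 0.5% DMSO in serum-free induction medium. CYP4A11 mRNA measured by TaqMan qRT-PCR, normalized to ACTB, GAPDH and POLR2A.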

Chain of Apoptosis regulator Bcl-2 (Homo sapiens) (P10415 whole entry, looked up): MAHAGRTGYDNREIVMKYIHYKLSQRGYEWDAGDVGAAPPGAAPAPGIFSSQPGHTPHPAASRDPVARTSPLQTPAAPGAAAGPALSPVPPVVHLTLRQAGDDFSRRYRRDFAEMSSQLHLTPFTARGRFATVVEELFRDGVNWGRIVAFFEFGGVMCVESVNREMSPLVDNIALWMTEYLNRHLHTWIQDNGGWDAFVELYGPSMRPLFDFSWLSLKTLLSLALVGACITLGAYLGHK
Chain of Cytochrome P450 2C19 (Homo sapiens) (P33261 whole entry, looked up): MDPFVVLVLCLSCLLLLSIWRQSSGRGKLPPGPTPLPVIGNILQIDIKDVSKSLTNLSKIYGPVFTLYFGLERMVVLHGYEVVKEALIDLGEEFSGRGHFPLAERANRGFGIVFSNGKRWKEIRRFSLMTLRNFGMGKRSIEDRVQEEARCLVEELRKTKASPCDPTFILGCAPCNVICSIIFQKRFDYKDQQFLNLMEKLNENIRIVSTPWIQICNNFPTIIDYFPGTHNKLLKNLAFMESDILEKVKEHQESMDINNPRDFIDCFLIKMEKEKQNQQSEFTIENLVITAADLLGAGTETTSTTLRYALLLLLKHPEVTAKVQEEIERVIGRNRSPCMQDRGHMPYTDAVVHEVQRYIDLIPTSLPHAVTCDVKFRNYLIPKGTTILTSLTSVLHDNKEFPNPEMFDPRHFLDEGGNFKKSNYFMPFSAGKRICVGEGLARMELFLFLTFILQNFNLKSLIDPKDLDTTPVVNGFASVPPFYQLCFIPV
Chain of Cytochrome P450 3A4 (Homo sapiens) (P08684 whole entry, looked up): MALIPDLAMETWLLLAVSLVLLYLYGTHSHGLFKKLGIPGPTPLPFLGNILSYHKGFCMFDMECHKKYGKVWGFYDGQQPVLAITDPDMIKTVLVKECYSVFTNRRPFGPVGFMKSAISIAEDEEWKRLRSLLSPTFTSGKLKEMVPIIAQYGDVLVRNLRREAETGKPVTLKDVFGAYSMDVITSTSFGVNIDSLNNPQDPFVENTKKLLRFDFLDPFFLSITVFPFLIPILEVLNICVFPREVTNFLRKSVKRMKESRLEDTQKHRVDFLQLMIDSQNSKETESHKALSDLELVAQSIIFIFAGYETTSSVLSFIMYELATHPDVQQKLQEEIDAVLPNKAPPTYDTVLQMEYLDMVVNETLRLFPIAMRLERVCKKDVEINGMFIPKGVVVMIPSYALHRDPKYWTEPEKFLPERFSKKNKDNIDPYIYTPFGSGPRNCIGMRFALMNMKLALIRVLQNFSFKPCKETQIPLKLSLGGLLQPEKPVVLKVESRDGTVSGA
Chain of Caspase-3 (Homo sapiens) (P42574 whole entry, looked up): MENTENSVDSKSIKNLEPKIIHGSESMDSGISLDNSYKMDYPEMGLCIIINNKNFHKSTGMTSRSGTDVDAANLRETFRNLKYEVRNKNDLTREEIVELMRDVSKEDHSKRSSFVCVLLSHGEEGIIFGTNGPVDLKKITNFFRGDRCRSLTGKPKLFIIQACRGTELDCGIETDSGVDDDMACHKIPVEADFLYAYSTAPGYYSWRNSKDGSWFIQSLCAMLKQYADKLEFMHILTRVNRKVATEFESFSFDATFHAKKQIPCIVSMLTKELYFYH

In the case of `COP(=O)(OC)O/C(C)=C/C(=O)N(C)C`, the result (in test [1]; in test [2]; in test [3]; with BCL2L11 (gene 10018); in test [4]; in [5]) was inactive. Moreover, the outcome (in test [6]; with Caspase-3 (Homo sapiens); in [7]; in [8]; in [9]; in test [10]) was inactive. For the same molecule, the call (with CYP2C9 (gene 1559); in the test with CYP2E1 (gene 1571); in test [11]; in test [12]; in test [13]) was inactive.

As a reminder, the AC50 is the concentration at which the activity in the assay is half-maximal. `CCNP(=S)(OC)O/C(C)=C/C(=O)OC(C)C` (configuration not stated): the call (in test [1]; in [2]; in [3]; in the test with BCL2L11 (gene 10018); in test [4]; in test [5]) was inactive. Moreover, the molecule was called inactive (in test [6]; with Caspase-3 (Homo sapiens); in test [7]; in test [8]; in the test with CYP2C9 (gene 1559); in test [12]). Moreover, in test [13], the call was inactive. Also, the AC50 was 5.19 µM (active) in [9], 8.66 µM (active) in [10], 34.8 µM (active) with CYP2E1 (gene 1571) and 8.97 µM (active) in test [11].

As for `Cc1nc(N(C)C)nc(OC(=O)N(C)C)c1C`, the result (in [1]; in test [2]; in test [3]; in the test with BCL2L11 (gene 10018); in test [4]; in test [5]) was inactive. The outcome (in [6]; in the test with Caspase-3 (Homo sapiens); in test [8]; with CYP2C9 (gene 1559); in the test with CYP2E1 (gene 1571); in test [12]) was inactive. The call in [13] was inactive. In addition, the concentration at half-maximal activity (AC50) in test [7] is 92.4 µM (active); in test [9] it was 8.42 µM (active); in [10] it was 19.7 µM (active); in the test with CYP2C8 (gene 1558) it was 9.92 µM (active); in test [11], 40.7 µM (active).

Consider `CC(C)N1C(=O)c2ccccc2NS1(=O)=O`, for which the molecule was called inactive (in [1]; in [2]; in [3]; with BCL2L11 (gene 10018); in test [4]; in test [5]). In addition, the call (in test [6]; in the test with Caspase-3 (Homo sapiens); in test [7]; in test [8]; in test [10]; in the test with CYP2C9 (gene 1559)) was inactive. Moreover, the molecule was called inactive (with CYP2E1 (gene 1571); in test [11]; in test [12]; in [13]). In addition, the AC50 in test [9] was 50 µM (active).

For `CC1(C)C(C(=O)OC(C#N)c2cccc(Oc3ccccc3)c2)C1(C)C` (configuration not stated), the result (in test [1]; in [2]; in test [3]; with BCL2L11 (gene 10018); in test [4]; in test [5]) was inactive. Moreover, the result (in test [6]; with Caspase-3 (Homo sapiens); in test [7]; in [8]; with CYP2C9 (gene 1559); in [12]) was inactive. The outcome in [13] was inactive. Further, the AC50 in test [9] is 67.6 µM (active); in test [10], 50 µM (active); with CYP2E1 (gene 1571), 9.92 µM (active); in the test with CYP4A11 (gene 1579), 50 µM (active); in test [11], 50 µM (active).
